Hits are enriched below; roughly 2.4% of the tested compounds scored in any of these assays.
FEN1 inh: qHTS Assay for the Inhibitors of Human Flap endonuclease 1 (FEN1); 390,000 compounds, 0.35% hits; Potency, µM (top dose mostly 114 µM), inactives show at the top dose activity change, negative = inhibition, actives largely listed as inhibitors; Recombinant FEN1 flap cleavage, fluorescence, 15 min; note: % is set by controls: 0 for no effect and ±100 for the full control effect; nearly all actives have a fitted effect of over 65% in size
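Nuclease activity of 10 nM FEN1 was measured after 15 min of room-temperature exposure to titrated compounds, by adding 50 nM flap substrate and reading plates at 0 and 15 min.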
POLH inh: qHTS for Inhibitors of Polymerase Eta | recombinant Pol eta, fluorescent DNA replication assay | Potency, µM (highest dose often 114 µM), for inactives: top-dose activity change, negative = inhibition, most hits filed as inhibitors | 390,000 compounds, 1.2% hits | AID 588591, 2011; note: % is set by controls: 0 for no effect and ±100 for the full control effect
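Fluorescent replication assay: 50 nM final substrate added after a 15 min room-temperature compound preincubation with 10 nM enzyme. Signal taken at 0 min and again at 10 min.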
Pol iota inh: qHTS for Inhibitors of Polymerase Iota; DNA polymerase iota (Homo sapiens), Q9UNA4; Pol iota fluorescent replication assay, 10 min; Potency, µM (series often up to 115 µM), inactives show at the highest dose activity, negative = inhibition, actives largely listed as inhibitors; 390,000 compounds, 1% hits; AID 588590, 2011
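Fluorescent replication assay read twice, at 0 min and 10 min after adding 50 nM (final) substrate. Enzyme (10 nM) and compounds were first incubated 15 min at room temperature; enzyme-free buffer wells were negative controls.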
TDP1 block: qHTS Assay for Inhibitors of Tyrosyl-DNA Phosphodiesterase (TDP1). recombinant TDP1, AlphaScreen DNA substrate cleavage. Potency, µM (highest dose often 130 µM), without a hit: top-dose activity change, negative = inhibition, actives largely listed as inhibitors. 350,000 compounds, 0.28% hits; note: % is set by controls: 0 for no effect and ±100 for the full control effect; nearly all actives have a fitted effect of over 40% in size
Target sequence (Q9NUW8 whole entry, looked up): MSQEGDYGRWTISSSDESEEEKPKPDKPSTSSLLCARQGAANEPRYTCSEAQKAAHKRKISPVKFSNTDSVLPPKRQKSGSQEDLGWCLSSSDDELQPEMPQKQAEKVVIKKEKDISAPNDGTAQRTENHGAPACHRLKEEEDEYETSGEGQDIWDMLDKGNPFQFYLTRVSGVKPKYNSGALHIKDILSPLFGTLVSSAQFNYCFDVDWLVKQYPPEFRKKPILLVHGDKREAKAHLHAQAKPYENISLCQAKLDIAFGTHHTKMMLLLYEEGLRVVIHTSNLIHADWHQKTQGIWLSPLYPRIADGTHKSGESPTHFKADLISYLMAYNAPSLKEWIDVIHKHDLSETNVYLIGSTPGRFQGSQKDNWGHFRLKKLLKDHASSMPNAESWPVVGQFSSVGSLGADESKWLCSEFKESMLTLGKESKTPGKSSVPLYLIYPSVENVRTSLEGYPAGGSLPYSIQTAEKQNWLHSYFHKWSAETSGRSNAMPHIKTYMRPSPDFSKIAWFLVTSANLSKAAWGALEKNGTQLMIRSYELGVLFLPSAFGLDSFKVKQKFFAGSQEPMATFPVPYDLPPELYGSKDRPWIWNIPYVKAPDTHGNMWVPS
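Here, a 5' biotin and 3' phosphotyrosine-FITC DNA oligonucleotide reports Tdp1 activity: intact substrate bridges AlphaScreen beads, while cleavage leaves a 3' phosphate and drops signal. All incubations at room temperature.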
POLK inh: qHTS for Inhibitors of Polymerase Kappa. purified Pol kappa, fluorescent DNA synthesis assay, 10 min. Potency, µM (series often up to 107 µM), inactives show top-dose activity, negative = inhibition, usual class: inhibitors. 400,000 compounds, 0.53% hits; note: % is set by controls: 0 for no effect and ±100 for the full control effect
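Pol kappa 10 nM + cpd, 15 min RT; start w/ substrate 50 nM final; fluorescence kinetic read, 0 and 10 min. Neg ctrl: buffer, no enzyme.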
Pol beta inh: qHTS Assay for Inhibitors of DNA Polymerase Beta; P06746; Pol beta primer extension/strand displacement, fluorescence kinetic; Potency, µM (top dose mostly 114 µM), without a hit: at the highest dose activity change, negative = inhibition, hits mostly inhibitors; 340,000 compounds, 1.3% hits; AID 485314, 2010; note: % is set by controls: 0 for no effect and ±100 for the full control effect
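Human Pol beta at 10 nM; strand-displacement substrate 50 nM final. Compound exposure 15 min at room temperature before start, reaction 10 min at room temperature.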
Active calls of the source: *; ? = inconclusive; . = no result given; ! = not active in a repeat; [ ] = another dose, or the depositor's remark. Calls come from the whole dose curve; as a rule, active = well fitted curve in the direction sought with a large enough effect; inconclusive = small, poorly fitted or top-dose-only effect, or another doubt; inactive = no such curve, though single readings can be large; an effect the other way counts as inactive or inconclusive. Potency is the fitted concentration of half-maximal effect.

SMILES | FEN1 inh | POLH inh | Pol iota inh | TDP1 block | POLK inh | Pol beta inh
O=C(/C=C/c1ccncc1)c1ccc(NC(=O)c2ccccc2F)cc1 | ? | -15% | ? | 0% | -10% | 16µM*
COc1ccc(OC)c(CNC(=O)c2cc3c(=O)oc4ccc(C)cc4c3s2)c1 | 10% | -23% | ? | -2% | ? | 6%
COc1ccc(C2C=C(c3ccccc3)Nc3nc(NS(=O)(=O)c4ccc(Cl)cc4)nn32)cc1 (stereo not given) | -6% | 89µM* | 28% | 9% | 1% | 12%
COc1ccc(-c2csc(Nc3ccc(S(=O)(=O)Nc4cc(OC)nc(OC)n4)cc3)n2)cc1 | ? | 89µM* | -12% | 3% | -9% | 5%
Cc1cnc(C(=O)OCC(=O)Nc2ncc(Cl)cc2Cl)cn1 | 3% | 50µM* | ? | -11% | -18% | .
COc1ccc(C(=O)COC(=O)c2ccc3c(c2)NC(=O)CS3)c(OC)c1 | -4% | ? | 40µM* | 7%[0.505 µM] | ? | .
O=C(Cn1ncc2c3ccccc3n(Cc3cccc(Cl)c3)c2c1=O)NCCCc1ccccc1 | -7% | -24% | ? | 0% | ? | 28µM*
Cc1cc(-c2ccc(N=Nc3cc(S(=O)(=O)O)c4ccccc4c3N)c(C)c2)ccc1N=Nc1cc(S(=O)(=O)O)c2ccccc2c1N | . | . | . | 13% | . | .
COc1ccc(NC(=O)C2=CC(c3cccs3)=NS(=O)(=O)N2C)cc1 | -22% | -4% | 19% | -3% | 5% | 32µM*!
COc1cc(/C=C2/C(=N)N3C(=NC2=O)SN=C3S(C)(=O)=O)ccc1OC(=O)c1ccco1 | ? | 50µM* | ? | -3% | -19% | -8%
CC(=O)Nc1ccc(Nc2nc3ccc(Cl)cc3n3cnnc23)cc1 | 16% | . | 31% | -8% | -6% | -1%
CC(=O)c1cccc(NC(=O)CN(c2cc(C)cc(C)c2)S(=O)(=O)c2c(C)noc2C)c1 | -23% | -12% | 1% | 7% | -6% | 12%
COc1ccccc1-c1noc(-c2ccc(NCC3CCCO3)c([N+](=O)[O-])c2)n1 (stereo not given) | -8% | -15% | -9% | 9% | 2% | 20%
COc1cccc(C(=O)Nc2cc(-c3cn4cccnc4n3)ccc2C)c1OC | -7% | -4% | -2% | 1% | -2%[60.1 µM] | 18%
Cc1ccc(/C=C2/SC(=S)N(CCCC(=O)Nc3cc([N+](=O)[O-])ccc3O)C2=O)cc1 | -7% | -5% | 20% | 2% | -10% | 21%
O=C(CS(=O)(=O)c1cn(CC(=O)N2CCOCC2)c2ccccc12)NCc1ccc(F)cc1 | -10% | -12% | 15% | 1% | 1% | 13%
Cc1ccc(OCc2nn3c(-c4n[nH]c5c4CCC5)nnc3s2)cc1 | . | . | . | -4% | . | 14µM*
O=C(O)/C=C/c1ccc(S(=O)(=O)Nc2ccc(OCc3ccccc3)cc2)cc1 | 7% | -10% | -14% | . | -7% | ?
CCOc1cccc(CNc2ccc(O)cc2)c1OCc1ccc(Cl)cc1 | -24% | 50µM* | 11µM* | 3% | -21% | 12%
COc1ccc(NC(=O)Cn2cc(C(=O)c3ccccc3OC)c(=O)c3ccc(C)nc32)cc1OC | -5% | -11% | 18% | 0% | 17% | 19%
N#Cc1c(-c2ccco2)nc(SCC(=O)Nc2cccc(Cl)c2)[nH]c1=O | -4% | ? | ? | -6% | -16% | 56µM*
Cc1ccc(NS(=O)(=O)c2cc3c(cc2N(C)C)NC(=O)CC3)cc1C | . | . | . | 0% | . | .
Cc1ccc(-n2ncc3c(N4CCN(C)CC4)ncnc32)cc1C | 0% | -19% | 27% | 10% | -7%[60.1 µM] | -1%
OC[C@H]1OC(O)[C@@H](O)[C@@H](O)[C@H]1O (stereo not given in full) | . | . | . | 25% | -6%[60.1 µM] | .
Cc1cc(C)n(CCc2nc(-c3ccc(C)o3)cs2)n1 | -6% | 16µM* | ? | -2% | -23% | 50µM*
SMILES | FEN1 inh | POLH inh | Pol iota inh | TDP1 block | POLK inh | Pol beta inh
O=C(Oc1cc(=O)oc2c1c(=O)n1c3c(cccc23)CC1)c1ccccc1 | ? | -12% | ? | -1% | -8% | 40µM*
OCCNc1c2ccccc2nc2c(F)c(F)c(F)c(F)c12 | 10% | -9% | 115% | -2% | -6% | 34%
CCCCN1/C(=C/c2ccc3ccccc3[n+]2CC)Sc2ccccc21 | 40µM* | -23% | 5% | 2% | -40% | 50µM*
O=C(c1cccs1)N1CCN(Cc2ccncc2)CC1 | -8% | 2% | ? | -2% | 4% | 1%
NC(=O)c1ccc2nc(NC(=O)c3ccc(N)cc3)sc2c1 | 2% | -29% | 33% | 79µM* | -18% | -22%
COc1ccc(Br)cc1CNc1ccc(O)cc1 | -12% | 7% | 2.8µM* | 12% | -11% | 3%
O=Cc1cn(-c2ccccc2)nc1-c1cc2c(ccc3ccccc32)oc1=O | -2% | ? | 4% | -4% | 3% | 3%
O=C1c2ccccc2C(=O)N1c1cncc2ccccc12 | . | . | . | 3% | . | .
CC(C)(C)n1ncc2c(=O)n(Cc3cc(F)c(F)cc3Cl)cnc21 | -16% | . | 9% | . | 8% | .
Cc1ccc(S(=O)(=O)N2CCN(c3nc(-c4cncn4C)nc4ccccc34)CC2)cc1 | 1% | . | -15% | 8% | -23% | .
CCOC(=O)c1c(-c2ccc(C)cc2)csc1NC(=O)/C(C#N)=C/c1ccc(O)c(OC)c1 | ? | 28µM* | ? | 0% | -32% | 5%
Oc1cccnc1CCc1ccccc1 | 1% | -14% | 16% | 0% | 5% | 40%
O=C1c2ccccc2C(=O)N1/N=C/c1ccc(O)c(O)c1O | 11µM* | 1.6µM* | ? | ? | 1.4µM* | ?
COc1ccc2[nH]c(=O)c(CN(Cc3nnnn3Cc3ccco3)C3CCCCC3)cc2c1 | -13% | -8% | 20µM* | . | 35µM* | 28µM*
CC(C)c1ccc(NC(=O)C(Cc2ccccc2)NS(=O)(=O)c2ccc3c(c2)oc(=O)n3C)cc1 (stereo not given) | 15% | -6% | 1% | 2% | -14% | -9%
CN(C)c1ccc(/C=C/c2nc3ccccc3s2)cc1 | 50µM*! | -4% | 89µM*! | 8% | ? | 27%
COc1ccc(S(=O)(=O)Nc2ccc(F)cc2)cc1N(C)S(=O)(=O)c1ccc(Cl)cc1 | -5% | -14% | 89µM* | 2% | -15% | -1%
O=C1/C(=C/c2ccccc2Cl)SC(=S)N1CCC(=O)N1CCCCC1CCO (stereo not given) | -27% | -12% | 25µM* | 12% | ? | 1%
COc1ccccc1CCNC(=O)Cn1ccc2cc(S(=O)(=O)N3CCCCC3)ccc21 | ? | -6% | 89µM* | 8% | ? | 2%
